AmpC detergent: blocks E. coli AmpC beta-lactamase in detergent assay; P00811; AmpC hydrolysis of nitrocefin, absorbance 480 nm, 0.01% Triton; Potency, µM (top dose mostly 114 µM), for the others: at the top dose activity change, negative = inhibition, hits mostly inhibitors; 370,000 compounds, 0.041% hits;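 further: potency means the concentration at half of the fitted maximal effect; 0% = no-compound wells and -100% = no-enzyme wells; nearly all actives have a fitted effect of over 25% in size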
Target sequence (P00811 whole entry, looked up): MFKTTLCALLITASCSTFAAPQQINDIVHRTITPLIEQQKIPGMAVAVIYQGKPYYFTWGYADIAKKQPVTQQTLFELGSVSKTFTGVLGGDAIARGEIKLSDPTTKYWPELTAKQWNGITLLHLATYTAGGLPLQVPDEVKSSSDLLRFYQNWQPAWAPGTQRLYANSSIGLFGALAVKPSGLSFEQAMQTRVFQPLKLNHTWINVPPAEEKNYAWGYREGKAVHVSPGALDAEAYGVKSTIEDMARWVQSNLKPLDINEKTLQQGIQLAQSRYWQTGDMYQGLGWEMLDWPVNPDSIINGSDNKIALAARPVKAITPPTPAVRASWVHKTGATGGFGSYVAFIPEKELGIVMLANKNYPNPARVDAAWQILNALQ
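20 mM phosphate pH 7.0 + 0.01% (detergent screen) or 0.0001% Triton X-100; 5.3 nM AmpC reagent; cpd preinc 15 min RT; nitrocefin (800 uM stock) to start; A480 q20 s × 4 min; Activity was normalised to no-enzyme and no-compound control wells.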
AMA1-RON2 inh: inhibitors of Plasmodium falciparum AMA1-RON2 interaction. AlphaScreen AMA1-biotinylated RON2 peptide binding. Potency, µM (highest dose often 58.2 µM), inactives show at the top dose activity change, negative = inhibition, most hits filed as inhibitors. 360,000 compounds, 0.2% hits;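 further: potency means the concentration at half of the fitted maximal effect; 0% = vehicle wells and -100% = peptide control; nearly all actives have a fitted effect of over 45% in size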
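AMA1 (3D7) with his tag at 25 nM final met compounds first, then biotinylated RON2 peptide at 25 nM; detection used donor plus acceptor beads, 10 µg/mL apiece, read by AlphaScreen after 30 min at room temperature.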
CHX counter: counter-screen hit for Shiga toxin inhibitors, cycloheximide; 300,000 compounds, 12% hits; AID 2314; max response, %; cell reporter, cycloheximide protein synthesis inhibition counterscreen; in the data active means max response mostly above about 13%, no sharp cut-off; inactive means mostly below about 14%; further: read at 38.3 µM for the half of the compounds with a filed dose; 0% is about no effect
AmpC no deterg: AmpC beta-lactamase inhibition without detergent; P00811; Potency, µM (top dose mostly 57.1 µM), inactives show at the highest dose activity change, negative = inhibition, actives largely listed as inhibitors; 330,000 compounds, 0.52% hits; AmpC nitrocefin hydrolysis, absorbance 480 nm, 0.0001% Triton; AID 485341;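 further: potency means the concentration at half of the fitted maximal effect; plate controls were no compound for no effect and no enzyme for full effect; nearly all actives have a fitted effect of over 20% in size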
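AmpC (5.3 nM in the dispensed reagent) in 20 mM phosphate pH 7.0 with 0.01% (detergent screen) or 0.0001% Triton X-100 was preincubated with compounds for 15 min at room temperature. Nitrocefin was then added from an 800 uM solution, and hydrolysis was followed at 480 nm.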
SARS PLP yeast: blocks SARS-CoV papain-like protease in a yeast assay; Potency, µM (series often up to 32.9 µM), without a hit: at the top dose activity, positive = growth rescue, actives largely listed as activators; 330,000 compounds, 0.19% hits; AID 485353; S. cerevisiae expressing SARS-CoV PLpro, growth rescue; calls by dose curve; further: potency means the concentration at half of the fitted maximal effect; 0% is about no effect; nearly all actives have a fitted effect of over 55% in size
Shiga toxin inh: Shiga toxin inhibition. Vero cells, Shiga toxin protein synthesis inhibition reporter. inhibition, % at 38.7 µM. 290,000 compounds, 9.2% hits; in the data active means inhibition mostly above about 28%, no sharp cut-off; inactive means mostly below about 43%; further: 0% is about no effect
* = called active by the depositor; ? = inconclusive; . = no result shown; [ ] = remark or other dose. The full list was thinned out, with hits kept by preference. Unless noted, the call rests on the fitted dose curve; in most records, active means well fitted curve in the direction sought with a large enough effect; inconclusive means small, poorly fitted or top-dose-only effect, or another doubt; inactive means no such curve, though single readings can be large; an effect the other way counts as inactive or inconclusive.

SMILES | AmpC detergent | AMA1-RON2 inh | CHX counter | AmpC no deterg | SARS PLP yeast | Shiga toxin inh
COc1ccccc1Nc1c2c(nc3ccc(NC(=O)c4cccc(OC)c4OC)cc13)CCCC2 | 6% | . | . | . | . | .
O=C(N/N=C\c1ccncc1)c1ccccc1O | 5% | -18% | 22 | -28% | 1% | 20
COc1ccc(/C=N/N=C(/N)N[N+](=O)[O-])c(OC)c1 | 1% | 4% | 29* | -11% | -3% | 29*
CC(C)(C)NC(=O)c1ccccc1-c1nc(-c2ccccc2Cl)no1 | -10% | 1% | 25* | 18% | -3% | 30
CC1=NN(c2ccc([N+](=O)[O-])cc2)C(=O)/C1=C\N(C)C | ? | -4%[2.32 µM] | 22* | -26% | -82% | 18
COc1ccc(NC(=O)NC2CCCCCCC2)cc1 | 7% | -11% | 45* | -29% | 3% | 61*
Cc1ccc(NC(=S)Nc2ccc(S(=O)(=O)Nc3ncccn3)cc2)cc1Cl | 10% | . | 0 | -28% | -1% | -1
CCCCc1nc(SCCN2CCOCC2)c2c(=O)n(C)c(=O)n(C)c2n1 | 0% | -19% | -3 | -8% | -2% | 5
Cc1ccc(Cn2cc(CN3CC(N4CCN(Cc5cccc(C)c5)CC4)CS3(=O)=O)nn2)cc1 (centres undefined) | . | 4% | . | . | . | .
C/C(=N\Nc1cccc([N+](=O)[O-])c1)c1cc2ccccc2o1 | -1% | 0% | 40* | -1% | 1% | 44*
Cc1ccc(NCc2n[nH]c(=S)n2-c2cccc(Cl)c2)cc1 | -14% | 63% | -3 | -23% | -2% | 2
C=CCSc1n[nH]c(-c2ccc(OCCC)cc2)n1 | -4% | 6% | 50* | -21% | -15% | 125*
CC1(C)CC(=O)c2c(O)cc(OCC(=O)Nc3ccc(S(N)(=O)=O)cc3)cc2O1 | ? | 7% | -2 | -59% | -2% | -7
C=CCc1c(OC)ccc2ccc(=O)oc12 | 3% | 2% | -2 | -3% | 2% | -12
Cc1cccc(Cc2nnc(CCC(=O)NCc3cnc4ccccn34)o2)c1 | -6% | 0% | -2 | 6% | 0% | -1
CCOC(=O)N1CCC(N2Cc3cccc(C(=O)N4CCN(c5cccc(C)c5C)CC4)c3C2=O)CC1 | 1% | 7% | -2 | 230% | -3% | 14
Cc1cc(=O)oc(C)c1C(=O)OCC(=O)c1ccc(Br)cc1 | -8% | -3% | 24* | -14% | -26% | 70*
O=C(O)CCC(=O)N1CCN(c2nc3ccccc3s2)CC1 | -13% | 0% | -1 | -19% | 2% | -36
CC(=O)c1c(C)[nH]c(C(=O)Nc2cccc3ccccc23)c1C | -6% | -14% | 5 | -48% | -5% | 8
CCOC(=O)c1cc(/C(C)=N/OC(=O)c2ccc(C(C)(C)C)cc2)on1 | 2% | 2% | -1 | -8% | 1% | -7
COc1ccccc1C(=O)CC(=O)c1ccccc1 | ? | 107% | 68* | -27% | -2% | 85*
C=CCN=C1NN=C(c2ccc3c(c2)OCCO3)CS1 | ? | 12% | 21* | -22%[11.4 µM] | 23% | 41*
CCSc1nnc2c(n1)[nH]c1c(C)cccc12 | -13% | 5% | 19* | -20% | -18% | 26
Cc1csc2nc(NC(=O)c3ccccc3)sc(=O)c12 | -10% | -14% | 12* | -23% | -2% | 26
COc1cccc(CN2CC(C(=O)NC3(c4ccccc4)CC3)CCC2=O)c1 (centres undefined) | 5% | 20% | -3 | 0% | 18% | -2
Cc1cccc(OCC(=O)Nc2ncn[nH]2)c1C | -4% | 15% | 11* | -7% | 0% | 16
COc1ccccc1C(=O)Nc1nnc(SCC(=O)NC2CCCC2)s1 | 15% | 6% | 63* | 15% | 2% | 166*

Bioassay records (PubChem)
